Results from PubChem BioAssay AID624483 (NMMLSC, 2012).
The whole screen tested about 360,000 compounds, of which about 11,000 (3.1%) were called active. Not shown: some 2% with an inconclusive outcome. For the sample, actives were picked, then their nearest neighbours and some compounds at random. Values without a mark were called inactive. Cut-off read from the data, not from the text of the source: active = fluorescence intensity above about 16000; inconclusive = no clear call, values can overlap the other calls; inactive = below that.

Test: compound fluorescence in toxin protease inhibitor counterscreen, primary screen, artefact control for toxin protease inhibitor project, biochemical, multiplex microsphere, HTS (AID 624483)
Conditions: compound autofluorescence counterscreen, microsphere flow cytometry; hits give high values

| Structure (SMILES) | fluorescence intensity |
| --- | --- |
| CCCNC(=O)C1(C)CCCN(Cc2cccc(C(F)(F)F)c2)C1 (centres undefined) | 3060 |
| COC(=O)C1[C@H]2SC(C)(C)C(C(=O)OC)N2C(=O)N1Cc1nc2ccccc2s1 (some centres undefined) | 3920 |
| COc1ccc(Nc2ccc3ccccc3c2)cc1 | 3980 |
| O=C(CSc1ncccn1)NC(=O)NCc1ccccc1 | 10500 |
| CCOc1cc(S(=O)(=O)NC2CC(C)(C)NC(C)(C)C2)ccc1F | 4220 |
| CC(C)N(C(=O)CSc1nc(COc2ccccc2)nc2ccccc12)C(C)C | 3830 |
| COc1ccc(/C=C/C(=O)Nc2c(C)nn(C)c2C)cc1COc1ccc(Br)cc1 | 8730 |
| C=CCn1c(COc2ccc(F)cc2)nnc1SCC(=O)Nc1cccc(S(N)(=O)=O)c1 | 4780 |
| CC(=O)Oc1ccc(Cn2c(C)c(C(=O)NCc3ccc(C#N)cc3)sc2=O)cc1 | 5590 |
| COC(=O)[C@]1(Cc2ccccc2)N[C@H](CN(C)S(=O)(=O)c2ccc(F)cc2)[C@@H]2C(=O)N(Cc3ccccc3)C(=O)[C@@H]21 | 2850 |
| Cc1ccc2nc(-c3ccco3)c(Cc3cccc(Cl)c3)n2c1 | 4970 |
| Cc1c(NC(=O)c2cc(-c3ccc(Br)cc3)on2)c(=O)n(-c2ccccc2)n1C | 5870 |
| COCCNc1nc(Nc2ccccc2Cl)c2sc(-c3ccccc3)cc2n1 | 3680 |
| CC(C)(C)NC(=O)CSC(=Nc1ccccc1F)NC#N | 21400 (active) |
| O=C(O)CCC(=O)NCc1ccc(C(=O)O)cc1 | 3850 |
| COc1ccccc1CCNC(=O)c1c(C)nn(CC(C)C)c1Cl | 4680 |
| COc1ccc2c(c1)C(C)=CC(C)(C)N2C(=O)Nc1ccccc1 | 2880 |
| Cc1ccc(NC(=O)C(C)Sc2nnc(C3CC3)n2C2CC2)cc1S(=O)(=O)N1CCOCC1 (centres undefined) | 3820 |
| CNN/C(N=Cc1ccc([N+](=O)[O-])s1)=N\S(=O)(=O)c1cc(C)c(Cl)cc1SCc1ccccc1 | 3540 |
| CSc1ccccc1C(=O)NCc1ccccc1 | 3280 |
| CCn1c(CSc2nc(C)cc(C)n2)nnc1SCC(N)=O | 4570 |
| COc1ccc(Cl)cc1NC(=O)CN(C)C(=O)CNC(=O)C12CC3CC(CC(C3)C1)C2 | 22500 (active) |
| COc1ccc(C)cc1NC(=O)c1ccc(-c2ccc(C(C)=O)cc2)o1 | 3980 |
| S=C1SCN(CCN2CCOCC2)CN1Cc1ccccc1 | 24500 (active) |

| Structure (SMILES) | fluorescence intensity |
| --- | --- |
| Cc1nc(C(=O)Nc2ccc(Cl)cc2)sc1C1(C)CC(c2ccccc2)=NO1 (centres undefined) | 3390 |
| CC(C)(C)C(=O)N(Cc1ccccc1)c1ccccn1 | 4430 |
| N#Cc1ccc(-c2ccc3nccn3c2)cc1 | 3660 |
| C=CCn1c(SCC(=O)NCc2ccccc2)nnc1-c1cc(Br)ccc1O | 20700 (active) |
| O=C(Nc1ccccc1C(=O)O)c1ccc(N2C(=O)C3CC=CCC3C2=O)cc1 (centres undefined) | 4170 |
| CCCc1cc(=O)[nH]c(SCC(=O)Nc2ccc(C(=O)Nc3ccccc3OC)cc2)n1 | 3560 |
| OC(c1ccccc1)c1nc(/C=C/c2ccc(C(F)(F)F)cc2)cs1 (centres undefined) | 2820 |
| CCOC(=O)Cc1csc(SCC(=O)NC(C)C23CC4CC(CC(C4)C2)C3)n1 (centres undefined) | 9570 |
| COCCCNC(=O)CNC(=S)N(Cc1cc(OC)c(OC)c(OC)c1)C1CCCC1 | 2570 |
| CCCn1cc(SCC(N)=O)c2ccccc21 | 6190 |
| O=C1C(Sc2cccc(F)c2)=C[C@@]2(O)CC[C@@H](O)[C@]1(Sc1cccc(F)c1)[C@H]2O | 5520 |
| COC1=CC(=O)OC(c2ccc(OC)cc2)C1 (centres undefined) | 3440 |
| CSCC(NS(=O)(=O)c1ccc(C)cc1)C(=O)O (centres undefined) | 4880 |
| COc1cnc(SCc2ccc(Cl)c(Cl)c2)nc1Cl | 20800 (active) |
| COCCNS(=O)(=O)c1cc(Br)ccc1OC | 24900 (active) |
| Cc1ncc([N+](=O)[O-])n1CCOC(=O)c1ccc(Br)cc1 | 4830 |
| O=C(/C=C/c1cccs1)c1cc(Cl)ccc1OC(=O)N1CCOCC1 | 2170 |
| O=C1CCc2cc(S(=O)(=O)N3CCC(C(=O)NCc4ccccc4Cl)CC3)ccc2N1 | 5010 |
| CCC1=[N+]([O-])C(C)(/C(C)=N\O)N(O)C1(C)C (centres undefined) | 9530 |
| CC(C)(C)c1ccc(CN2C(=O)CN=C(c3ccccc3)c3ccccc32)cc1 | 16300 (active) |
| CCOC(=O)c1c(CN(C)C)n(-c2ccccc2)c2cc(Br)c(O)cc12 | 5060 |
| CCOc1ccc(NC(=S)N2CCCCCC2)cc1 | 4120 |
| COc1ccc(CCNC(=O)c2c(C)nn(-c3ccccc3)c2Cl)cc1 | 5520 |
| Cc1ccc(-c2noc(CSc3nnc(-c4ccncc4)n3-c3ccc(F)cc3)n2)cc1 | 21100 (active) |

| Structure (SMILES) | fluorescence intensity |
| --- | --- |
| COc1ncnc2c1ncn2CCCNCCN1CCOCC1 | 3370 |
| Cc1cc(Cl)ccc1-c1nc(NCCN(C)C)nc2ccsc12 | 2870 |
| O=C(COC(=O)Cc1ccc(Br)cc1)Nc1ccc(N2CCOCC2)cc1 | 8590 |
| CC(=O)N1CCN(CC(c2ccccc2)c2ccccc2)CC1 | 3040 |
| Cc1ccc(CNC(=O)Nc2nnc([C@H]3C[C@H](O)[C@@H](CO)O3)s2)cc1 | 2810 |
| O=C(CSc1nc2ccccc2o1)N1c2ccccc2Sc2ccc(Cl)cc21 | 22300 (active) |
| O=C1Nc2ccccc2NC(c2ccc3c(c2)OCO3)=C1N(Cc1ccc(F)cc1)C(=O)c1ccco1 | 5250 |
| CC(C)Cn1cnc2c1c(=O)n(CC(O)c1ccccc1)c(=O)n2CC(C)C (centres undefined) | 16100 (active) |
| O=C(COC(=O)c1ccc[nH]c1=O)Nc1ccc2c(c1)OC(F)(F)O2 | 5560 |
| CC(=O)c1ccc(S(=O)(=O)N2CCN(c3nc4c(C)c(C)ccc4cc3C#N)CC2)cc1 | 13000 |
| CSc1cccc(NC(=S)N(C(C)C)C(C)c2ccccn2)c1 (centres undefined) | 3430 |
| Nc1nonc1-c1nc2ccccc2n1CCC(=O)O | 23600 (active) |
| CC1CCCCC1NC(=O)CSc1nnc(-c2ccncc2)n1CCCN(C)C (centres undefined) | 4240 |
| CCCCn1nc(C(=O)N2CCc3ccccc32)c2ccccc2c1=O | 23400 (active) |
| CCc1ccc(-c2nnn(Cc3nc4ccccc4s3)n2)cc1 | 22800 (active) |
| CCCCNC(=O)C[C@@H]1C[C@@]2(C(=O)OCC)CCC=C2N(Cc2ccco2)C1=O | 6060 |
| Cc1nnc(SCCCn2c(N3CCCCC3)nc3c2c(=O)[nH]c(=O)n3C)s1 | 20700 (active) |
| OC(c1ccccc1)c1nc(-c2cnc3ccccc3c2)cs1 (centres undefined) | 3830 |
| CCN(CC)c1ccc(C(=O)OCC(=O)c2ccco2)cc1 | 4360 |
| COc1cc(/C=C/CNC[C@H]2O[C@@H](n3cnc(C(N)=O)n3)[C@H](O)[C@@H]2O)ccc1O | 3180 |
| CC(C)(C)NC(=O)c1cc(NC(=O)c2ccco2)cc(NC(=O)c2ccco2)c1 | 3040 |
| COc1ccc(-c2cc3ccc(OCc4nn[nH]n4)cc3oc2=O)cc1 | 24000 (active) |
| CC(C)CCNC(=O)CN(C(=O)Cn1nnc(-c2ccc(F)cc2)n1)C1CCCC1 | 7590 |
| COc1ccc2nc(-c3ccccn3)ccc2c1 | 4000 |

| Structure (SMILES) | fluorescence intensity |
| --- | --- |
| CNC(=O)c1csc(-c2ccccc2)n1 | 22300 (active) |
| CC(C)(C)C1CCC(=O)N2CCC[C@]2(c2ccccc2)C1 (some centres undefined) | 5900 |
| Nc1nc(SCCOc2ccccc2)n[nH]1 | 6950 |
| O=C(NCc1ccc(F)cc1)c1cc(C2CCCCN2C(=O)c2ccccn2)on1 (centres undefined) | 4420 |
| CCOc1ccc(C(=O)NCCCN2CCCC2=O)cc1 | 3040 |
| O=C(NCc1ccccc1Cl)C1CCCO1 (centres undefined) | 4090 |
| O=C(NCCCNc1ccc([N+](=O)[O-])cc1Cl)c1ccccc1F | 4790 |
| O=C(NCc1cccnc1)c1cc(C2CCCCN2C(=O)CCc2ccccc2)on1 (centres undefined) | 3910 |
| COc1ccc(CC(N)c2csc(NC(=O)NC(c3ccccc3)c3ccccc3)n2)cc1 (centres undefined) | 3610 |
| CCCC(=O)N1CCC1(C)C(=O)NS(=O)(=O)c1ccc(Cl)cc1 (centres undefined) | 2920 |
| Cc1ccc(S(=O)(=O)NCC(=O)N(CC(=O)NC2CCCCC2)Cc2ccco2)cc1 | 3490 |
| COc1ccc(/C=C2\CCCC3C2=NN(C(=O)c2scnc2C)C3c2ccc(OC)cc2)cc1 (centres undefined) | 22800 (active) |
| Cc1cccc(C)c1-n1nnnc1C1(C)CCC(=O)N1CCOc1ccccc1 (centres undefined) | 6150 |
| O=C(CC1CCCCC1)NCc1ccccc1 | 3670 |
| CNC(=O)c1nnc(Cc2ccc(Cl)cc2)o1 | 4900 |
| O=C(c1ccc2c(c1)OCCO2)C1CCN(S(=O)(=O)c2cccc(F)c2)CC1 | 17000 (active) |
| CCCC1=Nc2cc(C(=O)NCc3ccco3)ccc2Sc2ccccc21 | 7310 |
| Oc1ccc2nc(Cc3ccccc3)[nH]c2c1 | 4090 |
| Cc1ccc(C(=O)O)c(NC=O)c1OCc1ccccc1 | 4160 |
| CCCCNC(=O)CCNC(=O)c1ccc(C(C)(C)C)cc1 | 20300 (active) |
| Fc1cnc(N2CCOCC2)nc1NCc1ccccc1 | 19200 (active) |
| CCOC(=O)C1CCN(C(c2cc3cc(C)cc(C)c3[nH]c2=O)c2nnnn2C2CCCCC2)CC1 (centres undefined) | 11300 |
